Data on 15 compounds can be found in PubChem BioAssay (NCI).

Test in all cases: NCI-60 one-dose screen, 48 h (100 = growth as untreated, 0 = no growth, -100 = all killed)
In one experiment the test system is NCI-H23 lung. Conditions: 10 µM unless noted.
A further experiment concerns NCI-H322M lung. Conditions: 10 µM unless noted.
In the next experiment the test system is HOP-62 NSCLC. As to conditions: 10 µM unless noted.
The next experiment concerns NCI-H460 lung. As to conditions: 10 µM unless noted.
The test system of the next experiment is HOP-92 NSCLC. Conditions: 10 µM unless noted.
In the next experiment the test system is A549/ATCC NSCLC. As to conditions: 10 µM unless noted.
The next experiment relates to 786-0 renal. As to conditions: 10 µM unless noted.
The subject of a further experiment is COLO 205 colon. As to conditions: 10 µM unless noted.
A further experiment deals with NCI-H522 lung. Conditions: 10 µM.

The panel holds about 83,000 compounds, 20% with a hit somewhere; the sample as a whole holds those more often.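 96-well plates, one dose, 48 hours. Percent growth reported; active if below 10.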 Values without a mark were called inactive. Calls of active or inactive are those of the source.

Turning to `O=C1C(OCCOc2ccccc2)=C(OCCOc2ccccc2)C(=O)c2ccccc21`, the growth in the experiment with NCI-H23 lung was 16.3%; in the experiment on NCI-H322M lung it was 60.3%; with HOP-62 NSCLC it was 56.4%; in the experiment with NCI-H460 lung, -26% (active); in the experiment with HOP-92 NSCLC it was 102%; in the experiment with A549/ATCC NSCLC, 17.4%. Further, the growth in the experiment on 786-0 renal was 100%; with COLO 205 colon, 102%.
As for `O=c1[nH]c(-c2ccccn2)nc2sc3c(c12)CCCCCC3`, the growth in the experiment on NCI-H23 lung is 48.7%; in the experiment on NCI-H322M lung, 46.8%; in the experiment with HOP-62 NSCLC it was 43%; with NCI-H460 lung, 15.9%; in the experiment on HOP-92 NSCLC, -2.86% (active); in the experiment with A549/ATCC NSCLC, 23.2%. The values for the growth in the experiment on 786-0 renal and in the experiment with COLO 205 colon were 46.1% and 33%, respectively.
Turning to `Cc1c(C(=O)Nc2nc(-c3ccccc3)cs2)nnn1-c1ccccc1Br`, the growth in the experiment on NCI-H23 lung is 28.7% [50 µM]; in the experiment on NCI-H322M lung, 79.5% [50 µM]; with HOP-62 NSCLC it was 94.7% [50 µM]; with NCI-H460 lung it was 45.2% [50 µM]; with HOP-92 NSCLC, 57.4% [50 µM]; in the experiment on A549/ATCC NSCLC it was 30.9% [50 µM]. The growth in the experiment on 786-0 renal is 66.7% [50 µM]; with COLO 205 colon, 42.3% [50 µM].
For the compound `Oc1ccc2ccccc2c1C1NN=C(c2ccccc2)S1` (centres undefined), the growth in the experiment with NCI-H23 lung was 35%; with NCI-H322M lung, 29.2%; with HOP-62 NSCLC, 28.8%; with NCI-H460 lung it was -27.8% (active); with HOP-92 NSCLC it was 42.8%; with A549/ATCC NSCLC, 18%. The growth in the experiment on 786-0 renal was 6.82% (active); in the experiment on COLO 205 colon, 16.6%.
`CCN1CCN(c2ccc(Nc3ncc4ccc5ncn(C(C)C)c5c4n3)nc2)CC1`: the growth in the experiment with NCI-H23 lung was -26.1% (active); in the experiment with NCI-H322M lung it was 1.51% (active); with HOP-62 NSCLC, -7.69% (active); with NCI-H460 lung it was -30.3% (active); in the experiment on HOP-92 NSCLC it was 13.9%; with A549/ATCC NSCLC it was 9.87% (active). For the same compound, the growth is 9.21% (active) with 786-0 renal and -40.4% (active) in the experiment on COLO 205 colon.
As for `O=c1c2c(=NCCN3CCCC3)cc3c(=O)n(CCCN4CCOCC4)c(=O)c4c(-c5ccc(CN6CCCC6)cc5)cc(c(O)n1CCCN1CCOCC1)c2c4-3`, the growth was -70.9% (active) in the experiment on NCI-H23 lung; -29.6% (active) in the experiment on NCI-H322M lung; -21.3% (active) in the experiment with HOP-62 NSCLC; -62.9% (active) with NCI-H460 lung; -16.4% (active) in the experiment on HOP-92 NSCLC; -16.2% (active) with A549/ATCC NSCLC. The growth is -42% (active) in the experiment with 786-0 renal and -60.4% (active) in the experiment on COLO 205 colon.
As for `CC(C)(C)[Si](C)(C)OC1[C@@H](COC(N)=O)O[C@@H](n2cnc3c(N)ncnc32)[C@H]1O[Si](C)(C)C(C)(C)C` (some centres undefined), the growth was 87.9% in the experiment with NCI-H23 lung; 114% in the experiment on NCI-H322M lung; 95.7% in the experiment on HOP-62 NSCLC; 83.9% with NCI-H460 lung; 55.3% in the experiment with HOP-92 NSCLC; 67.8% in the experiment on A549/ATCC NSCLC. Besides, the growth is 91.2% in the experiment with 786-0 renal and 103% in the experiment with COLO 205 colon.
Turning to `CC(C)OC1=C(Cl)C(=O)c2ccccc2C1=O`, the growth in the experiment with NCI-H23 lung was 81.8%; in the experiment with NCI-H322M lung it was 95%; with HOP-62 NSCLC, 92.1%; with NCI-H460 lung it was 103%; in the experiment with HOP-92 NSCLC, 99.8%; in the experiment on A549/ATCC NSCLC it was 102%. The growth was 108% in the experiment on 786-0 renal and 97.7% in the experiment with COLO 205 colon.
`O=c1[nH]c(=O)n(Cc2ccc(F)cc2)cc1F`: the growth in the experiment on NCI-H23 lung was 105% [50 µM]; with NCI-H322M lung, 107% [50 µM]; with HOP-62 NSCLC, 109% [50 µM]; in the experiment on NCI-H460 lung it was 108% [50 µM]; in the experiment with HOP-92 NSCLC, 108% [50 µM]; in the experiment with A549/ATCC NSCLC, 96% [50 µM]. Besides, the growth with 786-0 renal is 105% [50 µM]; with COLO 205 colon, 115% [50 µM].
Turning to `O=c1[nH]c(-c2ccncc2)nc2sc3c(c12)CCCCCC3`, the growth in the experiment with NCI-H23 lung is 88.5%; in the experiment with NCI-H322M lung, 59.4%; in the experiment with HOP-62 NSCLC it was 52.2%; with NCI-H460 lung it was 30.4%; with HOP-92 NSCLC, -25.1% (active); with A549/ATCC NSCLC it was 43.7%. For the same compound, the growth is 80.4% with 786-0 renal and 106% with COLO 205 colon.
`COc1ccccc1/C=C/C(=O)/C=C/c1ccccc1O`: the growth was -11.3% (active) in the experiment on NCI-H23 lung; 24.9% with NCI-H322M lung; 62% in the experiment on HOP-62 NSCLC; -58.2% (active) with NCI-H460 lung; 30.1% in the experiment with NCI-H522 lung; 6.86% (active) in the experiment with A549/ATCC NSCLC. In addition, the growth in the experiment with 786-0 renal is -44% (active); with COLO 205 colon it was -48.6% (active).
Turning to `COc1cc(C(=O)N(C(C)C)C2CCCCC2)cc(OC)c1OC`, the growth was 101% with NCI-H23 lung; 108% in the experiment with NCI-H322M lung; 93.3% with HOP-62 NSCLC; 107% in the experiment with NCI-H460 lung; 88.3% in the experiment on NCI-H522 lung; 97.2% with A549/ATCC NSCLC. The growth in the experiment on 786-0 renal was 121%; in the experiment with COLO 205 colon, 105%.
For `COc1ccc(-c2csc3c2-n2cccc2C3=O)cc1O`, the growth in the experiment on NCI-H23 lung is 11.7%; with NCI-H322M lung, 17.5%; with HOP-62 NSCLC, 31.3%; in the experiment with NCI-H460 lung it was 1.57% (active); in the experiment on NCI-H522 lung, -22.5% (active); in the experiment on A549/ATCC NSCLC, 11.9%. The growth with 786-0 renal is 1.66% (active); in the experiment on COLO 205 colon it was 72.3%.
For `COC(=O)[C@@H]1CCCN1C(=O)[C@@H]1CCCN1C(=O)[C@@H](Cc1c[nH]c2ccccc12)NC(=S)Nc1cc(C(F)(F)F)cc(C(F)(F)F)c1`, the growth was 74.2% with NCI-H23 lung; 75.8% in the experiment on NCI-H322M lung; 83.3% in the experiment on HOP-62 NSCLC; 51.6% in the experiment on NCI-H460 lung; 73.2% in the experiment with NCI-H522 lung; 56.4% with A549/ATCC NSCLC. For the same compound, the growth in the experiment on 786-0 renal is 69.8%; with COLO 205 colon it was 16.8%.
Consider `COC(=O)/C=C1/CCC2C3CCC4=CC(=O)C(Br)CC4(C)C3C(=O)CC12C` (centres undefined), for which the growth in the experiment with NCI-H23 lung is 67.5%; in the experiment with NCI-H322M lung, 115%; in the experiment with HOP-62 NSCLC it was 80.6%; in the experiment with NCI-H460 lung it was 59.3%; in the experiment with HOP-92 NSCLC, 76.6%; in the experiment on 786-0 renal it was 83.8%. For the same compound, the growth with COLO 205 colon is 80.2%.
